The source of these data is PubChem BioAssay AID1347426 (Functional Genomics Laboratory (NCATS/FGL), 2020).

In all, about 31,000 sequences went through this assay and about 1,400 (4.5%) were called active.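 How the source made its calls: active means median seed-adjusted z-score above 1 or below -1; inactive means the rest.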 The entries come from a sample that favours actives as a whole.

The assay is described as follows: Novel Modifiers of Survival Motor Neuron (SMN) Protein: Gene Identification via Genome-wide siRNA Screen.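 Further: luminescence tracks full-length SMN protein made from the SMN2 reporter.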 The settings on record: HEK293T SMN2-luciferase reporter, siRNA knockdown, 72 h; actives lie on both sides. The procedure, abridged: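 Steps: spot 1 pmol siRNA, add Lipofectamine RNAiMax in serum-free DMEM, seed HEK293T SMN2–luciferase reporter cells; incubate 72 h at 37 °C; add ONE-Glo; normalize luminescence to control siRNA, log10, MAD. Candidates: |MAD| > 1.0.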
In general terms: Reporter assays use an easily measured gene product as a stand-in for the process of interest.
On to GGAUGGACAUGUCAAAUCUTT against RBL1, for which the median seed-adjusted z-score was -0.0547 (inactive).

As to GGAUGUUGAUGAAGGCAAATT against LDHAL6A, the median seed-adjusted z-score was -0.15 (inactive).

GAAAGACUUGUUUAUAUUATT against ADRB1: the median seed-adjusted z-score was 1.06 (active).

As for CCUCGUCGAUCGUGCAUCUTT against ADRA2C, the median seed-adjusted z-score is 0 (inactive).

Turning to GGAGGAUACUUUAGAACAATT against NDC80, the median seed-adjusted z-score was 0.0855 (inactive).

Turning to ACACGGCAUUAAAAAGCUATT against JRK, the median seed-adjusted z-score is -0.624 (inactive).

Regarding GAUCUCAAAUCAGAGUUAATT against ANXA7, the median seed-adjusted z-score was 0.671 (inactive).

Turning to UCAGUAUCUUGGUCCUGUATT against CALCB, the median seed-adjusted z-score is 0 (inactive).

As for CGUUUAACGUGGUGCUGUUTT against GPR32, the median seed-adjusted z-score was -1.2 (active).

Take GGAAUUCCUUUAAUGACGATT against RYR3: the median seed-adjusted z-score is 0 (inactive).

Take GGACAUUGCUGAUCGCUUUTT against DMC1: the median seed-adjusted z-score was -0.00876 (inactive).

On to AAAGAAUCAUUGUGAAAGATT against PARVA, for which the median seed-adjusted z-score was 0.0852 (inactive).

GAGUGGAAAUUUCACCUAUTT against IFNAR2: the median seed-adjusted z-score is -0.219 (inactive).

In the case of AGUUCAUCGAUGACAUGGATT against COL6A2, the median seed-adjusted z-score is 0.0119 (inactive).

As to CAUUCGCCGUUACCUGCCATT against POLR2F, the median seed-adjusted z-score was -3.52 (active).

Take AGUCAGAGUUGAACAGGUATT against AREG: the median seed-adjusted z-score was 0.104 (inactive).

As to GCAUCUAAUACUUAUGGAATT against MS4A4A, the median seed-adjusted z-score is 0.296 (inactive).

For GCAUUGACUGGUCCUAUGATT against CPA2, the median seed-adjusted z-score was 0.0374 (inactive).

CUAUCGACAUCAAGAGUUUTT against PSPC1: the median seed-adjusted z-score was 0.0612 (inactive).

Consider GCAAUGAACUCAACAGCUATT against ANGPTL7, for which the median seed-adjusted z-score was 0 (inactive).

As to GUCCUAUCACCGUAUCUUATT against SF3B4, the median seed-adjusted z-score is -2.56 (active).

Regarding GGAGCGGAAUGAACUCAAATT against RILP, the median seed-adjusted z-score was 0.503 (inactive).

As to GGGACGAUAUUUUAUGCAUTT against AHRR, the median seed-adjusted z-score is -0.636 (inactive).

For the sequence CGAUGUCAGUAGGAACCUUTT against PSMC1, the median seed-adjusted z-score was -2.23 (active).

In the case of GACCAGCAAUGCCUACGUATT against FLRT1, the median seed-adjusted z-score is -0.00451 (inactive).

Take GUGUAUCUAUGGAAGAGCATT against PSMD4: the median seed-adjusted z-score was 1.46 (active).

With GCAAACCGGUUAAUCAAGATT against GGA2, the median seed-adjusted z-score is -0.142 (inactive).

As for GACAGAAGAUCAAUAUGAATT against ETS2, the median seed-adjusted z-score is 0.636 (inactive).

As for CAGUAAGAAGGGUUCAAUATT against BTK, the median seed-adjusted z-score was -0.0648 (inactive).

Take GCACUGUCACUAAGCAGAATT against CHEK2: the median seed-adjusted z-score was 0.585 (inactive).

In the case of GAUUCGCAGUUUAGAUGUUTT against PRKAA2, the median seed-adjusted z-score is -0.194 (inactive).

In the case of GCUGUGGAUUGUCCAACAATT against NPY5R, the median seed-adjusted z-score was 0.213 (inactive).

With CGACAAGUCUGACAGGGAUTT against PQBP1, the median seed-adjusted z-score is -1.12 (active).

Turning to GAGUUAUACGAUCCAUGUATT against TXNL4A, the median seed-adjusted z-score was -0.42 (inactive).

For the sequence GACUCUAUGCUGAUAAUGATT against ADIPOQ, the median seed-adjusted z-score is 0.557 (inactive).

Consider CCCAAUAUGUGCGGAUUAATT against DSC3, for which the median seed-adjusted z-score was 0.18 (inactive).

Consider GGCUUAUACAAUGUCAACATT against HOXA7, for which the median seed-adjusted z-score is -0.129 (inactive).

On to ACCCAACUCUUACUCUUAATT against RNF7, for which the median seed-adjusted z-score is -1.18 (active).

As for GUAUGCGACUGGGAUCUUATT against HP, the median seed-adjusted z-score was 0 (inactive).

GGUCCGUGACGAGAAGUUATT against RAB4A: the median seed-adjusted z-score is 0.0022 (inactive).

Turning to CAAGCGGACCAGGACCUAUTT against CSDC2, the median seed-adjusted z-score is -0.321 (inactive).

On to GACCUGCUCUGUAACCUCATT against NAALADL1, for which the median seed-adjusted z-score is -0.0444 (inactive).

Regarding GGUCAAAGAGUUAUAGAUUTT against MKKS, the median seed-adjusted z-score is 1.03 (active).

Take CGGAAGGUGUAUGAACUGATT against ICAM1: the median seed-adjusted z-score is 0.345 (inactive).

On to GGAUGCACCACAUCUAGUATT against RPS6KA3, for which the median seed-adjusted z-score is -0.0233 (inactive).

With GGCCCAAGCUUCAACAGCATT against DNASE2, the median seed-adjusted z-score is -1.23 (active).

For GCACCAUAGUGACACUGAATT against IFNAR2, the median seed-adjusted z-score is -0.219 (inactive).

Turning to CAAAUCGCCUAAUAAACUUTT against KRT33B, the median seed-adjusted z-score is 0.04 (inactive).

For GCCUCUAAGAGCUGAGAGATT against PRSS33, the median seed-adjusted z-score is -0.588 (inactive).

Turning to GAAGCUACGUUGACUAUUUTT against HRC, the median seed-adjusted z-score is 1.06 (active).

GGUAGUCUAUCACUUCGAATT against TRIM37: the median seed-adjusted z-score is -0.108 (inactive).

Take GGAUCUGGUUCAACUUGGATT against FUT3: the median seed-adjusted z-score is 0.11 (inactive).

In the case of UCAACUGCCCAUACACUUATT against LOC647743, the median seed-adjusted z-score was -0.203 (inactive).

As for CGUGGGCUCUAUCUACUAUTT against PUF60, the median seed-adjusted z-score was 2.26 (active).

In the case of CAUCAUCUAUGUAAGCCUATT against PRKD1, the median seed-adjusted z-score is -0.323 (inactive).

For the sequence CAGUAUCUAUUCACAAUGATT against TRNT1, the median seed-adjusted z-score is 0.142 (inactive).

Turning to CCUCAGUGUGGGUAUAAGATT against HIF1A, the median seed-adjusted z-score was 0.228 (inactive).

As for GAGUGGGCGUGGAUAGAAATT against PSMC2, the median seed-adjusted z-score was -1.96 (active).

With CAGAGACUGUUAUCCAUUUTT against SLC25A36, the median seed-adjusted z-score was 0.134 (inactive).

On to GAGCUUGUAUAUGAAGCUATT against PDCD4, for which the median seed-adjusted z-score was -0.0842 (inactive).

Turning to AGAUUGUAGUUGUGGAUCATT against CDH15, the median seed-adjusted z-score was 0 (inactive).

GGACACUAUAAGAAAGGAATT against FNTA: the median seed-adjusted z-score is 1.04 (active).

Consider GCAUAAUAAGGGUAGGGAUTT against DDX53, for which the median seed-adjusted z-score is -0.136 (inactive).

Regarding GAAUCUCACAAUUAUGUAUTT against NCK2, the median seed-adjusted z-score is -0.397 (inactive).

GAUUGCAGCCAAUCCCUUUTT against TBX6: the median seed-adjusted z-score was 0.144 (inactive).

Take CGAGGACACCCUUAGCAGUTT against ADRA1B: the median seed-adjusted z-score was -0.472 (inactive).

With CCUACGUUACUUUCCCUCATT against FOXD4L6, the median seed-adjusted z-score is -0.137 (inactive).

Consider GGAUAUGGUGAGAAUAGAATT against MTHFS, for which the median seed-adjusted z-score is 0.166 (inactive).

In the case of GCUAUUGAGUUUGCCCAAATT against ADHFE1, the median seed-adjusted z-score was 0.418 (inactive).
